High-throughput results from PubChem.
Rows were chosen to be rich in hits. Some 7.3% of all compounds tested hit in one or more screens of this group.
Vaccinia Venus = qHTS for Stage-Specific Inhibitors of Vaccinia Orthopoxvirus: Venus Reporter Primary qHTS; 330,000 compounds, 0.46% hits; Vaccinia virus Venus reporter expression, fluorescence; Potency, µM (doses to about 36.5 µM), without a hit: top-dose activity change, negative = inhibition, actives largely listed as inhibitors; calls by dose curve; tested in A549 cells; note: potency is the fitted concentration of half-maximal effect; nearly all actives have a fitted effect of over 30% in size
VACV mCherry inh = qHTS for Stage-Specific Inhibitors of Vaccinia Orthopoxvirus: mCherry Reporter Primary qHTS; Vaccinia virus mCherry reporter infection, fluorescence; Potency, µM (series often up to 36.5 µM), for inactives: at the top dose activity change, negative = inhibition, actives largely listed as inhibitors; 310,000 compounds, 0.63% hits; AID 720579, 2013; calls by dose curve; tested in A549 cells; note: potency is the fitted concentration of half-maximal effect; nearly all actives have a fitted effect of over 35% in size
HCMV inh = qHTS Assay for inhibitors of the human cytomegalovirus (HCMV); 410,000 compounds, 4.5% hits; HFF cells, HCMV-luciferase reporter, 72 h; stronger effect = lower value; activity change, negative = inhibition, % at 57.5 µM; in the data active = activity change below about -60%; inconclusive = no clear call, values can overlap the other calls; inactive = above about -39%
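Cell-based, HFFs, 1000 cells/well, 16 h 37C; cpds in DMSO + HCMV-luc, MOI 1 PFU/cell; 72 h 37C; OneGlo luminescence after 5 min RT; norm. to buffer vs Salinomycin 10uM.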
FMDV inh = High Throughput Screening for Foot and Mouth Disease Virus Antivirals | FMDV antiviral cell-based qHTS | Potency, µM (series often up to 57.9 µM), without a hit: top-dose activity change, negative = inhibition, most hits filed as inhibitors | 410,000 compounds, 1.2% hits | AID 1159524, 2015; calls by dose curve; tested in HEK293T cells; note: read-out not given here; potency is the fitted concentration of half-maximal effect; nearly all actives have a fitted effect of over 45% in size
HCV inhibitor = qHTS Assay for Inhibitors of Hepatitis C Virus (HCV); 340,000 compounds, 3.4% hits; Potency, µM (series often up to 41.8 µM), for the others: top-dose activity change, negative = inhibition, hits mostly inhibitors; Huh7.5.1 HCVcc-Cre infection, luciferase reporter, 44 h; active = well fitted inhibition curve with a large enough effect; inconclusive = small, poorly fitted or top-dose-only effect, or another doubt; inactive = no such curve, though single readings can be large or run the other way; note: potency is the fitted concentration of half-maximal effect
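Infectious HCV cell culture screen: compound-treated cells (1,000/well, pre-plated 4 h) are infected with HCVcc-Cre at roughly 0.5 moi and grown 44 h. Infection is quantified by luciferase signal after 15 min substrate incubation at room temperature.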
* hit, by the source's call; i = inactive; u = inconclusive; x = not tested or not shown; [ ] = another dose, or the depositor's remark. % is set by controls: 0 for no effect and ±100 for the full control effect.

SMILES	Vaccinia Venus	VACV mCherry inh	HCMV inh	FMDV inh	HCV inhibitor
Cc1cccc(C)c1N1CCN(S(=O)(=O)c2ccccc2)CC1	x	x	3	-29%	3%
C=CCSc1nnc(NC(=O)CN2C(=O)NC3(CCCC3)C2=O)s1	-18%	-17%	22	-16%	18%
CC(NC(=S)NC1CCC(C(C)(C)C)CC1)c1ccccc1 (centres undefined)	x	x	-82*	-2%	u
O=C(O)CN(c1ccc2c(c1)OCCO2)S(=O)(=O)c1ccccc1	-16%	-17%	-69*	-1%	18%
CCOc1ccc(CCNC(=O)COC(=O)c2cc(=O)[nH]c3ccccc23)cc1OCC	-17%	i	-12	-22%	-11%
Cc1csc(CNc2ncnc3ccc(-c4cccnc4)cc23)c1	x	x	-15	-28%	x
CCCCCCCCNc1ncnc2ccccc12	u	u	x	0%	0.79µM*
CCN(CC)CCCN1C(=O)CSC1c1ccc2c(c1)OCO2 (centres undefined)	2%	x	29	-11%	-18%
CC(=O)Nc1ccc(-c2ccnc3c2CC(C)(C(=O)NCc2cccc(Cl)c2)O3)cc1 (centres undefined)	-17%	-26%	-35	-7%	x
Cc1ccc(O)c(C(=O)c2cnc3c(c2)COc2ccc(C)cc2-3)c1	-13%	x	-27	-16%	u
CCN(CC)c1cc2c(cc1F)c(=O)c(S(=O)(=O)c1cc(C)ccc1C)cn2Cc1ccccc1	-18%	-10%	u	3%	x
Cc1cccc(CN2C(=O)c3ccccc3Sc3ccc(C(=O)NC4CCCCC4)cc32)c1	-7%	-19%	10	-3%	x
CCCCCCCC[n+]1cccc2c3ccccc3ccc21	u	-27%	-97*	u	1.4µM*
CCC(C(=O)NCc1cccc(C)c1)n1nc(C)c2c(C)n(-c3ccccc3)nc2c1=O (centres undefined)	x	x	u	-28%	13µM*
O=C(Oc1ccnc2cc(Cl)ccc12)N1CCOCC1	-7%	-11%	-76*	-17%	3%
CCOC(=O)c1ccccc1NC(=O)N1CCOc2ccc(Cl)cc21	-14%	-4%	-61*	-29%	x
CCc1ccccc1OCC(=O)Nc1nc(-c2cccnc2)cs1	u	u	-65*	u	u
CCCS(=O)(=O)c1nc(S(=O)(=O)c2ccc(C)cc2)c(N2CCN(CC)CC2)s1	x	x	-80*	-2%	16%
O=C(NC1(C(F)(F)F)Oc2ccc(Cl)cc2O1)N1CCC2(CC1)OCCO2 (centres undefined)	-21%	u	-6	-15%	u
O=C(Nc1ccc(F)cc1)OC[C@@H]1CSCCS(=O)(=O)N1	x	x	13	x	x
Cc1ccccc1-c1cc(C(=O)NCc2cccc(C(F)(F)F)c2)n(CC2CC(c3cccnc3)=NO2)n1 (centres undefined)	-14%	0%	-13	61%	8.9µM*
COc1ccc(/C=N/NC(=O)C(=O)/C=C2\NC3(CCCC3)Cc3ccccc32)cc1	u	u	-11	u	10µM*
CCCOc1ccc(NC(=O)CC2C(=O)N(CC)C(=S)N2CCNC(C)=O)cc1 (centres undefined)	-21%	i	-13	-17%	10%
Cc1cccc(C(=O)NC2CCN(C(=O)Nc3ccccc3C)CC2)c1	-19%	12%	-103*	-16%	24%
N#Cc1cc2c(nc1SCC(=O)Nc1ccc(OC(F)(F)F)cc1)C1CCN2CC1	-18%	-27%	-72*	-42%	x
SMILES	Vaccinia Venus	VACV mCherry inh	HCMV inh	FMDV inh	HCV inhibitor
C/C(CCC1CC(C)OC1=O)=N\NC(N)=S (centres undefined)	x	x	-35	4%	15%
Cc1csc(NC(=O)CSc2nc3ccccc3c(=O)[nH]2)n1	-8%	-7%	53	-13%	29%
CCOC(=O)c1nnn2c1nc(Nc1cccc(C(F)(F)F)c1)c1ccccc12	-16%	-14%	-74*	-17%	-3%
O=C1CCc2cc(S(=O)(=O)Nc3ccc(F)cc3)cc3c2N1CC3	-11%	i	3	13%	-4%
Cc1ccc(Nc2c(-c3ccc(N4CCOCC4)cc3)nc3c(C)cccn23)cc1	-22%	-14%	4	-18%	x
Cc1ccc(-n2c([O-])nc(-[n+]3ccccc3)c2C=O)cc1	-5%	i	-72*	x	7%
